# Records with an inconclusive call do not appear. Entries that show only a call come without a potency. Active and inactive are the calls of the source. Unless noted, the call rests on the fitted dose curve; in most records, active means well fitted curve in the direction sought with a large enough effect in the repeat runs; inconclusive means weak or mixed curves; inactive means no such curve, though single readings can be large; an effect the other way counts as inactive or inconclusive.
# Test system: not listed separately
# Assay: qHTS assay to identify small molecule agonists of the peroxisome proliferator-activated receptor delta (PPARd) signaling pathway - cell viability counter screen (AID 743211); further: nearly all actives have a fitted effect of over 55% in size; further: potency means the concentration at half of the fitted maximal effect
# Conditions: PPARd-bla HEK293H viability, CellTiter-Glo luminescence, 17 h; series mostly up to 62.6 µM
# In short: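 Luminescent ATP viability assay (CellTiter-Glo, 30 min RT) in UAS-bla HEK293H cells carrying the PPAR delta reporter construct, 3000 cells/well, after a 17 h compound treatment at 37 C.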
row,SMILES,Potency
1,CN(C[C@@H](CC[N+]12CCC(C3CCCCC3)(CC1)CC2)c1ccc(Cl)c(Cl)c1)C(=O)c1cc(C(F)(F)F)cc(C(F)(F)F)c1,17.4 µM (active)
2,CN1CC[C@H](c2c(O)cc(O)c3c(=O)cc(-c4ccccc4Cl)oc23)[C@H](O)C1,inactive
3,C=CCc1cc(S(=O)(=O)c2ccc(O)c(CC=C)c2)ccc1O,43.6 µM (active)
4,Cc1cc(F)ccc1-c1cc(N2CC[C@@H](O)[C@H]2CO)ncc1N(C)C(=O)C(C)(C)c1cc(C(F)(F)F)cc(C(F)(F)F)c1,13.6 µM (active)
5,COc1cc(/C=C/C(=O)CC(=O)/C=C/c2ccc(O)c(OC)c2)ccc1O,34.9 µM (active)
6,CCCCCN=C(N)N/N=C/c1c[nH]c2ccc(OC)cc12,8.41 µM (active)
7,C[C@H]1O[C@@H](O[C@H]2CC[C@@]3(C)[C@H](CC[C@@H]4[C@@H]3C[C@@H](O)[C@]3(C)[C@@H](C5=CC(=O)OC5)CC[C@]43O)C2)C[C@H](O)[C@@H]1O[C@H]1C[C@H](O)[C@H](O[C@H]2C[C@H](O)[C@H](O[C@@H]3O[C@H](CO)[C@@H](O)[C@H](O)[C@H]3O)[C@@H](C)O2)[C@@H](C)O1,0.298 µM (active)
8,CN(C)CCOc1ccc(/C(=C(/CCCl)c2ccccc2)c2ccccc2)cc1,14.5 µM (active)
9,O=C(CCN1CCC(c2ccccc2)C1)c1ccc2c(c1)OCCO2 (configuration not stated),inactive
10,COc1cccc(-c2ccc(/C=C\CN3CCCCCC3)cc2Cl)c1,48.7 µM (active)
11,O=C(CCCCCCCCc1cccnc1)N1CCC(C=C(c2ccccc2)c2ccccc2)CC1,12.3 µM (active)
12,C=C1C(CCl)(CCl)C2(Cl)C(Cl)C(Cl)C1(Cl)C2(Cl)Cl (configuration not stated),34.3 µM (active)

# Target: Peroxisome proliferator-activated receptor delta (Homo sapiens) (UniProt Q03181)
# Sequence (Q03181 whole entry, looked up): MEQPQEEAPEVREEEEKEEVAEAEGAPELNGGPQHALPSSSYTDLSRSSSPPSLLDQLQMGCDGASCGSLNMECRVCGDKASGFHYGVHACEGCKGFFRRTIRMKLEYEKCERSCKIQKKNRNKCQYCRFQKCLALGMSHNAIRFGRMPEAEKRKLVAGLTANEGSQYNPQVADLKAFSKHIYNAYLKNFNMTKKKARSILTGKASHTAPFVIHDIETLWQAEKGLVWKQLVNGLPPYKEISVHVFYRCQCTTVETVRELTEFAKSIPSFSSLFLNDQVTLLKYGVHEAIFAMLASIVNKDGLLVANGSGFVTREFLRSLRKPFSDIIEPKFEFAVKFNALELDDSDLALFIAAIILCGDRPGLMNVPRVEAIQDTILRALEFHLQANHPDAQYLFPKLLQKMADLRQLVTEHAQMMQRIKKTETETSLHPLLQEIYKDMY
# Assay: qHTS assay to identify small molecule agonists of the peroxisome proliferator-activated receptor delta (PPARd) signaling pathway (AID 743212; calls by dose curve)
# Conditions: HEK293H PPARd-UAS-bla, beta-lactamase FRET ratio, 17 h; series mostly up to 62.6 µM
# In short: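 A PPARd-bla HEK293H line with beta-lactamase under an Upstream Activator Sequence is treated with compounds at 37 C. Substrate loading for 2 h at room temperature precedes the fluorescence measurement.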
row,SMILES,outcome
1,O=C1OC(O)C(C(Cl)Cl)=C1Cl (configuration not stated),inactive
2,Cc1ccc(Cl)c(N)c1Cl,inactive
3,CC(O)(c1ccc(Cl)cc1)c1ccc(Cl)cc1,inactive
4,CN(C/C=C/c1ccccc1)Cc1cccc2ccccc12,inactive
5,COc1cc([C@@H]2c3cc4c(cc3[C@@H](O[C@@H]3O[C@@H]5CO[C@@H](C)O[C@H]5[C@H](O)[C@H]3O)[C@H]3COC(=O)[C@H]23)OCO4)cc(OC)c1O,inactive
6,CCCOC(=O)c1ccc(O)cc1,inactive

# Test system: not listed separately
# Assay: qHTS assay to identify small molecule antagonists of the peroxisome proliferator-activated receptor delta (PPARd) signaling pathway - cell viability counter screen (AID 743213); further: nearly all actives have a fitted effect of over 50% in size; further: potency means the concentration at half of the fitted maximal effect
# Conditions: PPARd-bla HEK293H viability, CellTiter-Glo luminescence, 17 h; series mostly up to 62 µM
# In short: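 In this counter screen, HEK293H cells carrying a UAS-beta-lactamase reporter are co-treated with test compounds and 300 nM L165041 (final) for 17 h at 37 C; cell viability is quantified by CellTiter-Glo luminescence.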
row,SMILES,Potency
1,CN(C[C@@H](CC[N+]12CCC(C3CCCCC3)(CC1)CC2)c1ccc(Cl)c(Cl)c1)C(=O)c1cc(C(F)(F)F)cc(C(F)(F)F)c1,24.5 µM (active)
2,CN1CC[C@H](c2c(O)cc(O)c3c(=O)cc(-c4ccccc4Cl)oc23)[C@H](O)C1,inactive
3,CC(O)(c1ccc(Cl)cc1)c1ccc(Cl)cc1,inactive
4,Cc1cc(F)ccc1-c1cc(N2CC[C@@H](O)[C@H]2CO)ncc1N(C)C(=O)C(C)(C)c1cc(C(F)(F)F)cc(C(F)(F)F)c1,13.6 µM (active)
5,COc1cc([C@@H]2c3cc4c(cc3[C@@H](O[C@@H]3O[C@@H]5CO[C@@H](C)O[C@H]5[C@H](O)[C@H]3O)[C@H]3COC(=O)[C@H]23)OCO4)cc(OC)c1O,21.6 µM (active)
6,CCCCCN=C(N)N/N=C/c1c[nH]c2ccc(OC)cc12,33.5 µM (active)
7,O=C1OC(=O)c2cc(-c3ccc4c(c3)C(=O)OC4=O)ccc21,54.9 µM (active)
8,CN(C)CCOc1ccc(/C(=C(/CCCl)c2ccccc2)c2ccccc2)cc1,10.3 µM (active)
9,O=C(CCN1CCC(c2ccccc2)C1)c1ccc2c(c1)OCCO2 (configuration not stated),inactive
10,CC1=C(/C=C/C(C)=C/C=C/C(C)=C\C(=O)O)C(C)(C)CCC1,inactive

# Target: Peroxisome proliferator-activated receptor delta (Homo sapiens) (UniProt Q03181)
# Assay: qHTS assay to identify small molecule antagonists of the peroxisome proliferator-activated receptor delta (PPARd) signaling pathway (AID 743215; active means well fitted inhibition curve with a large enough effect in the signal ratio in the repeat runs, not every such curve was filed as active; the % refers to the signal ratio;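 further: cells stimulated with agonist L165041 at 300 nM final during compound exposure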)
# Conditions: HEK293H PPARd-UAS-bla, beta-lactamase FRET ratio, antagonist, 17 h; series mostly up to 62 µM
# In short: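 PPARd-bla HEK293H cells (UAS-bla reporter) preincubated 5 h, then given compound plus 300 nM final L165041 agonist for 17 h at 37 C. Beta-lactamase activity read by LiveBLAzer B/G FRET substrate fluorescence after 2 h at room temperature.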
row,SMILES,Potency
1,CC(O)(c1ccc(Cl)cc1)c1ccc(Cl)cc1,inactive
2,CN(C/C=C/c1ccccc1)Cc1cccc2ccccc12,inactive
3,COc1cccc(-c2ccc(/C=C\CN3CCCCCC3)cc2Cl)c1,inactive

# Target: Bile acid receptor (Homo sapiens) (UniProt Q96RI1)
# Sequence (Q96RI1 whole entry, looked up): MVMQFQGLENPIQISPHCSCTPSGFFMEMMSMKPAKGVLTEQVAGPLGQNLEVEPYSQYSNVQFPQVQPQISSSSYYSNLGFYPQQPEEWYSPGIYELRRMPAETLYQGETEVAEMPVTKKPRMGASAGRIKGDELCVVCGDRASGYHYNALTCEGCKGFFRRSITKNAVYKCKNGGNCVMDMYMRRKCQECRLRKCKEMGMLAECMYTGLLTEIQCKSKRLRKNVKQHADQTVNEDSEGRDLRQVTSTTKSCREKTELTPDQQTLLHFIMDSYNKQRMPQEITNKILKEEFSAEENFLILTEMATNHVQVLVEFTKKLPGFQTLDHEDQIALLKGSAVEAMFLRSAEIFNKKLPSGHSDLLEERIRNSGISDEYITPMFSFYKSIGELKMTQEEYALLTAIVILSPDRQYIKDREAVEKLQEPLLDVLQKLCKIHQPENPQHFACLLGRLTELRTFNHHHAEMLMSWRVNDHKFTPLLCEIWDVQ
# Assay: qHTS assay to identify small molecule antagonists of the farnesoid-X-receptor (FXR) signaling pathway (AID 743217; active means well fitted inhibition curve with a large enough effect in the signal ratio in the repeat runs, not every such curve was filed as active; the % refers to the signal ratio)
# Conditions: HEK293T FXR-UAS-bla, beta-lactamase ratio, CDCA-stimulated, 16 h; series mostly up to 62.6 µM
# In short: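 FXR-UAS-bla HEK 293T cells (beta-lactamase reporter) given compound plus chenodeoxycholic acid (50 uM final), 16 h at 37C. LiveBLAzer B/G FRET substrate added for 2 h at room temperature; fluorescence read.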
row,SMILES,Potency
1,CC(O)(c1ccc(Cl)cc1)c1ccc(Cl)cc1,inactive
2,CCSCC,inactive
3,COc1cc([C@@H]2c3cc4c(cc3[C@@H](O[C@@H]3O[C@@H]5CO[C@@H](C)O[C@H]5[C@H](O)[C@H]3O)[C@H]3COC(=O)[C@H]23)OCO4)cc(OC)c1O,inactive
4,COc1cccc(-c2ccc(/C=C\CN3CCCCCC3)cc2Cl)c1,inactive
5,CC(C)c1ccc2sc3ccccc3c(=O)c2c1,inactive

# Test system: not listed separately
# Assay: qHTS assay to identify small molecule agonists of the farnesoid-X-receptor (FXR) signaling pathway - cell viability counter screen (AID 743218); further: nearly all actives have a fitted effect of over 45% in size; further: potency means the concentration at half of the fitted maximal effect
# Conditions: FXR-bla HEK293T viability, CellTiter-Glo luminescence, 16 h; series mostly up to 62.6 µM
# In short: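 FXR-UAS-bla HEK 293T cells exposed to compounds for 16 h at 37C. Cytotoxicity read in the same wells by CellTiter-Glo luminescence after 30 min at room temperature, following the beta-lactamase FRET read.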
row,SMILES,Potency
1,CN(C[C@@H](CC[N+]12CCC(C3CCCCC3)(CC1)CC2)c1ccc(Cl)c(Cl)c1)C(=O)c1cc(C(F)(F)F)cc(C(F)(F)F)c1,54.9 µM (active)
2,CN1CC[C@H](c2c(O)cc(O)c3c(=O)cc(-c4ccccc4Cl)oc23)[C@H](O)C1,inactive
3,CC(O)(c1ccc(Cl)cc1)c1ccc(Cl)cc1,inactive
4,Cc1cc(F)ccc1-c1cc(N2CC[C@@H](O)[C@H]2CO)ncc1N(C)C(=O)C(C)(C)c1cc(C(F)(F)F)cc(C(F)(F)F)c1,13.6 µM (active)
5,CCSCC,inactive
6,COc1cc([C@@H]2c3cc4c(cc3[C@@H](O[C@@H]3O[C@@H]5CO[C@@H](C)O[C@H]5[C@H](O)[C@H]3O)[C@H]3COC(=O)[C@H]23)OCO4)cc(OC)c1O,inactive
7,COc1cc(/C=C/C(=O)CC(=O)/C=C/c2ccc(O)c(OC)c2)ccc1O,24.7 µM (active)
8,CCCCCN=C(N)N/N=C/c1c[nH]c2ccc(OC)cc12,13.3 µM (active)
9,S=C1NC=NC2N=CNC12 (configuration not stated),11 µM (active)
10,CN(C)CCOc1ccc(/C(=C(/CCCl)c2ccccc2)c2ccccc2)cc1,20.5 µM (active)
11,O=C(Nc1ccccc1)c1cc(Cl)ccc1O,38.9 µM (active)
12,O=C(CCN1CCC(c2ccccc2)C1)c1ccc2c(c1)OCCO2 (configuration not stated),inactive
13,O=[N+]([O-])c1ccc(O)c2ncccc12,inactive
14,CC(C)c1ccc2sc3ccccc3c(=O)c2c1,inactive
15,O=C(CCCCCCCCc1cccnc1)N1CCC(C=C(c2ccccc2)c2ccccc2)CC1,24.5 µM (active)
16,C=C1C(CCl)(CCl)C2(Cl)C(Cl)C(Cl)C1(Cl)C2(Cl)Cl (configuration not stated),48.4 µM (active)

# Reference: PubChem BioAssay (Tox21)
